Most compounds without a hit are left out; they make up all but 19% or so of the library.
HT1080 IDH1KD tx – qHTS for induction of synthetic lethality in tumor cells producing 2HG: qHTS for the HT-1080-IDH1KD cell line. HT-1080 IDH1 knockdown viability, ATP luminescence, 48 h. Potency, µM (highest dose often 46.1 µM), for inactives: at the top dose activity, negative = toxicity, most hits filed as cytotoxic. 2% of 360,000 active. AID 686971, 2013;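 note: potency is the fitted concentration of half-maximal effect; 0% = DMSO wells and -100% = cell-free medium wells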
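IDH1KD HT-1080 cells, 750/well, RPMI + 5% FBS; compound pinned after 2 h settling; 48 h, 37 °C; CellTiter-Glo luminescence; % activity normalised to DMSO and no-cell wells; curves fitted, classed by r2 and efficacy.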
TDP1 cell CPT – qHTS for Inhibitors of human tyrosyl-DNA phosphodiesterase 1 (TDP1): qHTS in cells in presence of CPT; chicken DT40 Tdp1-/-;hTDP1 cells + 20 nM CPT, ATP luminescence, 48 h; Potency, µM (doses to about 46.2 µM), for inactives: at the top dose activity change, negative = growth inhibition, most hits filed as inhibitors; 12% of 420,000 active; note: potency is the fitted concentration of half-maximal effect; nearly all actives have a fitted effect of over 55% in size
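Chicken DT40 Tdp1-/- cells complemented with human TDP1, 400 cells/well, exposed to compounds plus 20 nM camptothecin for at least 48 h at 37 C; viability read as ATP content by CellTiter-Glo luminescence.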
uPA surface inh – qHTS for Inhibitors of Cell Surface uPA Generation | cell surface uPA generation assay, qHTS | Potency, µM (top dose mostly 38.3 µM), inactives show at the highest dose activity change, negative = inhibition, actives largely listed as inhibitors | 0.31% of 330,000 active | AID 540303, 2011; active = well fitted inhibition curve with a large enough effect; inconclusive = small, poorly fitted or top-dose-only effect; inactive = no such curve, though single readings can be large or run the other way; tested in mouse RAW 264.7 cells; note: potency is the fitted concentration of half-maximal effect; nearly all actives have a fitted effect of over 55% in size
HT1080NT lethal – qHTS for induction of synthetic lethality in tumor cells producing 2HG: qHTS for the HT-1080-NT fibrosarcoma cell line; HT-1080-NT fibrosarcoma viability, CellTiter-Glo ATP luminescence, 48 h; Potency, µM (series often up to 46.1 µM), for the others: top-dose activity, negative = less viability, usual class: cytotoxic; 1.6% of 360,000 active;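 note: NT is the 2HG producing partner of a matched IDH1 knockdown line; potency is the fitted concentration of half-maximal effect; 0% = DMSO-treated cells and -100% = media-only wells without cells; nearly all actives have a fitted effect of over 55% in size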
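HT-1080-NT fibrosarcoma cells (2HG-overproducing), 750 cells/well in RPMI with 5% FBS, dosed after 2 h and incubated 48 h at 37C. CellTiter-Glo luminescence normalized to DMSO and no-cell wells; concentration-response curves fitted and classed.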
TDP1 cell noCPT – qHTS for Inhibitors of human tyrosyl-DNA phosphodiesterase 1 (TDP1): qHTS in cells in absence of CPT. DT40 Tdp1-/- hTDP1 cells, no CPT, ATP luminescence, 48 h. 15% of 420,000 active. Potency, µM (top dose mostly 46.2 µM), for inactives: at the top dose activity change, negative = growth inhibition, hits mostly inhibitors; note: potency is the fitted concentration of half-maximal effect; nearly all actives have a fitted effect of over 55% in size
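Luminescent ATP content (CellTiter-Glo) served as the growth readout. Knockout chicken DT40 cells expressing human TDP1 were exposed to compounds without camptothecin for a minimum 48 hr at 37 °C.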
IL-1B inflam inh – qHTS for Inhibitors of Inflammasome Signaling: IL-1-beta AlphaLISA Primary Screen; THP-1 LPS/ATP IL-1B secretion, AlphaLISA, 16 h; stronger effect = lower value; activity change, % at 57.5 µM; 4.7% of 360,000 active; AID 743279, 2014; in the data active = activity change below about -50%; inconclusive = mostly about -30% to -49%
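THP-1 cells pretreated 1 hr with compounds (up to 57.5 uM final), then stimulated with LPS (250 ng/mL final) plus ATP (1.25 mM final); secreted IL-1B measured by AlphaLISA after 16 hr, decreased signal indicating inhibition.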
Active calls of the source: *; ? = inconclusive; . = not tested or not shown; [ ] = dose if it differs, or a comment. Unless noted, calls come from the whole dose curve; as a rule, active = well fitted curve in the direction sought with a large enough effect; inconclusive = small, poorly fitted or top-dose-only effect, or another doubt; inactive = no such curve, though single readings can be large; an effect the other way counts as inactive or inconclusive. Unless noted, % is set by controls: 0 for no effect and ±100 for the full control effect.

SMILES | HT1080 IDH1KD tx | TDP1 cell CPT | uPA surface inh | HT1080NT lethal | TDP1 cell noCPT | IL-1B inflam inh
Cc1cccc(N2CCN(Cc3nnc(-c4ccccc4C)o3)CC2C)c1 (stereo not given) | . | 13µM* | . | . | ? | .
CC(C)c1ccc(S(=O)(=O)NCc2ccc3c(c2)CCN3C(=O)c2ccccc2)cc1 | . | 23.1µM* | . | . | 14.6µM* | .
Cc1nc2cnc(OCc3ccccc3)nc2n(Cc2ccc(F)cc2)c1=O | . | 3.1% | . | . | -11.9% | .
CCC(CO)Oc1cc(NCc2ccccc2O)c2ncn(C(C)C)c2c1 (stereo not given) | -7.0% | 14.6µM* | 10.1% | ? | 18.4µM* | 0.0
Cc1cn([C@H]2C[C@H](O)[C@@H](CNC=O)O2)c(=O)[nH]c1=O | 5.3% | -13.2% | . | 12.5% | ? | 9.0
O=C(c1ccccc1)c1ccc(-n2cnnc2)c([N+](=O)[O-])c1 | -7.0% | ? | -3.3% | 1.0% | ? | -77.7*
CN1/C(=C\C(=O)CSc2nnc(NCc3ccccc3)s2)C(C)(C)c2ccccc21 | -12.7% | 14.6µM* | -2.2% | -6.2% | ? | 2.1
Cc1cccc2sc(N(CCCN(C)C)C(=O)c3ccc(S(=O)(=O)N4CCc5ccccc5C4)cc3)nc12 | ? | 4.11µM* | 2.2% | ? | 6.51µM* | ?
CCNC(=O)c1c(NC(=O)Cc2coc3cc(C)ccc23)sc2c1CCCC2 | . | 11.6µM* | . | . | 18.4µM* | .
O=C(/C(=C/O)N=Nc1cccc(C(F)(F)F)c1)c1ccccc1 | -22.8% | ? | -1.0% | ? | ? | -95.0*
COc1ccc(C(=O)N/N=C\C(C)=C\c2ccccc2)cc1OC | -5.0% | ? | -18.9% | -7.9% | 16.4µM* | -94.4*
Cc1cc(C)c2cc(CN(CCO)Cc3nnnn3Cc3ccccc3)c(=O)[nH]c2c1 | -10.9% | ? | -6.4% | -7.7% | -30.0% | -4.3
CCOC(=O)c1c(COc2ccccc2)oc2ccc(O)cc12 | -24.2% | -0.1% | 7.0% | -20.8% | -15.0% | 17.9
COc1cc(NC(=O)c2cc3c(=O)n(Cc4ccco4)ccc3nc2C)cc(OC)c1OC | . | 7.7% | . | . | 0.0% | .
COc1cc(/C=C/c2cc[n+](C)c3ccccc23)cc(OC)c1OC | . | -14.1% | . | . | -9.0% | .
CN(C)C(CNc1ccc(C(F)(F)F)cc1[N+](=O)[O-])c1ccccc1 (stereo not given) | -3.4% | ? | 3.8% | -1.6% | ? | -78.6*
CCOC(=O)C1=C(COC(=O)/C=C/c2ccc(OC)c(OC)c2)NC(=O)NC1C (stereo not given) | 9.3% | -26.6% | -0.7% | -1.6% | ? | -2.5
COc1ccc(C(=O)N/N=C/c2ccc(OC)c(CN3CCN(c4ccc(F)cc4)CC3)c2)cc1 | 1.1% | ? | 1.2% | -0.1% | ? | -5.0
CCCc1c(O)nc(SC2CC(=O)N(c3ccc(C)c(Cl)c3)C2=O)[nH]c1=O (stereo not given) | -1.2% | 2.4% | 0.1% | -2.2% | -20.1% | 3.1
COc1cc(O)c(C(CCN2CCCC(C)C2)c2cc(OC)c(OC)c(OC)c2)c(OC)c1 (stereo not given) | -3.3% | ? | -22.2% | 0.0% | -21.8% | -20.8
COc1cc(/C=C2/SC(=NCc3ccccc3)N(Cc3ccccc3)C2=O)ccc1O | ? | ? | 3.6% | ? | ? | -2.8
CCc1ccc(-c2cc(C(=O)N/N=C/c3c[nH]c4ccccc34)[nH]n2)cc1 | 3.66µM* | 16.4µM* | -17.5% | 5.17µM* | 6.51µM* | -53.4*
CCCc1cc(=O)[nH]c2nnc(SCC(=O)Nc3cc(C)on3)n12 | 13.9% | -12.2% | -1.5% | 0.5% | ? | -15.8
COc1ccccc1-c1nccc(NCc2cnc(C)cn2)n1 | . | 2.9% | . | . | -1.8% | .
COCc1cc(N2CCCCC2)nc(-c2ccccc2)n1 | ? | 10.3µM* | 1.1% | -9.2% | 18.4µM* | 2.4
SMILES | HT1080 IDH1KD tx | TDP1 cell CPT | uPA surface inh | HT1080NT lethal | TDP1 cell noCPT | IL-1B inflam inh
COc1cccc(CN2CCCC(C(=O)Nc3ccc(-c4cscn4)cc3)C2)c1 (stereo not given) | -10.7% | ? | 7.08µM* | -15.8% | ? | 0.0
O=C1N=C(N2CCOCC2)S/C1=C\c1ccccc1OS(=O)(=O)c1ccccc1 | 8.8% | 11.6µM* | 5.1% | -12.0% | 8.2µM* | 11.7
COC(=O)c1cccc(NC(=O)CSc2nc3cccnc3n2C)c1 | -26.8% | ? | -3.7% | -16.7% | 16.4µM* | ?
COc1ccc(C(=O)Nc2ccnn2C2CCN(C(=O)c3cnsn3)CC2)cc1 | 4.8% | -16.0% | 4.7% | 1.0% | -4.1% | -13.3
C=CCn1c(-c2ccccc2)nc(=S)c2c1CCCC2 | 11.7% | ? | -1.7% | 14.6% | 23.1µM* | -14.6
Cc1ccccc1NC(=O)CN(c1ccc(Cl)cc1Cl)S(=O)(=O)c1ccccc1 | . | 18.4µM* | . | . | ? | .
C/C(=N/NC(=O)c1ccc(-c2ccccc2)cc1)c1cc(O)cc(O)c1 | ? | 20.6µM* | 0.6% | ? | 16.4µM* | ?
COc1cccc(CCNC(=O)c2cnc3sc(N4CCOCC4)nn3c2=O)c1 | . | -25.9% | . | . | ? | .

Assay outcomes as filed in PubChem BioAssay.
